Holding throughout (assay): PBM binding z-score (relative to random genomic background probes); higher = stronger binding; sequences stand for … in GC…GCGATTGACAGCGTAGAATGAAGG
The test system of assay [1] is FXR:RXRa (NR concentration 270 nM, RXRa partner concentration 90 nM). In outline:
(§1)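 On custom Agilent 4×180K arrays, double-stranded probes with 34-nt variable regions carried direct-repeat seeds, single-nucleotide variants, half-site ablations or random human genomic background. Ligand-free nuclear receptor dimers were applied for 1 h, and binding was read with antibodies against each partner (one per run). Binding z-scores come from regression-normalized fluorescence, with the random background probes as reference.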

Assay [2] deals with LXRa:RXRa (NR concentration 270 nM, RXRa partner concentration 90 nM). The essentials: as §1
Assay [3] concerns LXRa homodimer (NR concentration 270 nM). In outline:
as §1

Assay [4] concerns LXRb:RXRa (NR concentration 270 nM, RXRa partner concentration 90 nM). In outline: as §1
The test system of assay [5] is LXRb homodimer (NR concentration 270 nM). The essentials:
as §1

In assay [6] the test system is PPARa:RXRa (NR concentration 270 nM, RXRa partner concentration 90 nM). The essentials: as §1
The subject of assay [7] is PPARg:RXRa (NR concentration 180 nM, RXRa partner concentration 90 nM). The essentials:
as §1

Assay [8] concerns PPARg:RXRa 270nM:90nM, anti-RXR (NR concentration 270 nM, RXRa partner concentration 90 nM). The essentials:
as §1

Assay [9] concerns PPARg:RXRa 30nM:10nM, anti-RXR (NR concentration 30 nM, RXRa partner concentration 10 nM). The essentials: as §1
Assay [10] concerns PPARg:RXRa 90nM:30nM, anti-RXR (NR concentration 90 nM, RXRa partner concentration 30 nM). The essentials:
as §1

Assay [11] concerns PPARg:RXRa DBDmut IVT, anti-RXR (DBD mutation: RXRa K156A/R161A, NR concentration 270 nM, RXRa partner concentration 90 nM). In outline: as §1
Assay [12] deals with PPARg:RXRa IVT, anti-PPARg (NR concentration 270 nM, RXRa partner concentration 90 nM). The essentials:
as §1

The test system of assay [13] is PPARg DBDmut:RXRa IVT, anti-PPARg (DBD mutation: PPARg1 K132A/R137A, NR concentration 270 nM, RXRa partner concentration 90 nM). In outline: as §1
For assay [14], the system named is PPARg DBDmut IVT, anti-PPARg (DBD mutation: PPARg1 K132A/R137A, NR concentration 270 nM). The essentials:
as §1

The test system of assay [15] is PPARg homodimer (NR concentration 180 nM). The essentials: as §1
The subject of assay [16] is PXR:RXRa (NR concentration 270 nM, RXRa partner concentration 90 nM). The essentials: as §1
Assay [17] has as its system PXR homodimer (NR concentration 270 nM). In outline:
as §1

The test system of assay [18] is RARa:RXR (NR concentration 270 nM, RXRa partner concentration 90 nM). In outline: as §1
Assay [19] relates to RARa homodimer (NR concentration 270 nM). The essentials: as §1
Assay [20] concerns RARb:RXRa (NR concentration 270 nM, RXRa partner concentration 90 nM). In outline:
as §1

TCGAGTAGGTTAGGGGCATTTAGAATGGCGTCGA: the PBM binding z-score in [1] is 0.425; in assay [2], 0.611; in assay [3], -0.123; in assay [4], 0.871; in assay [5] it was 0.134; in assay [6], 1.37. Besides, the PBM binding z-score was 0.729 in assay [7]; 2.07 in assay [8]; 1.37 in [9]; 1.68 in assay [10]; 2.14 in [11]; 1.43 in [12]. The PBM binding z-score in [13] was -0.441; in assay [14], -0.569; in assay [15], 0.734; in assay [16] it was 0.534; in [17], 0.61; in assay [18] it was 0.611. The values for the PBM binding z-score in [19] and in [20] were 0.362 and 0.962, respectively.

Regarding CCTCGGAGGCCAACAGGAGGTCAGAGCTGCCAGA, the PBM binding z-score in [1] was 1.54; in [2], 2.49; in assay [3] it was 1.48; in assay [4], 1.58; in [5] it was -0.663; in assay [6] it was 2.29. Moreover, the PBM binding z-score is 0.0544 in assay [7]; 0.339 in [8]; -0.921 in assay [9]; -0.26 in assay [10]; -0.0138 in [11]; 0.518 in [12]. Also, the PBM binding z-score in assay [13] is -0.818; in assay [14], -1.87; in assay [15] it was 1.58; in [16] it was 2.35; in assay [17], 0.122; in assay [18], 2.83. Besides, the PBM binding z-score in assay [19] stood at 0.23; in assay [20], 2.98.

For the sequence GCTGCTAGGTCAGGTAGGTCAGCTAACGGGTACG, the PBM binding z-score in [1] is 2.1; in [2], 1.72; in assay [3] it was 0.0186; in [4] it was 1.43; in assay [5], -0.161; in assay [6], 2.41. In addition, the PBM binding z-score in assay [7] was 1.45; in assay [8], 2.19; in assay [9], -0.0602; in [10] it was 1; in assay [11], 3.3; in assay [12], 3.37. For the same sequence, the PBM binding z-score is -0.274 in [13]; -0.592 in [14]; 1.34 in assay [15]; 1.65 in assay [16]; -0.0271 in [17]; 1.95 in [18]. Besides, the figures for the PBM binding z-score in assay [19] and in assay [20] were -0.315 and 3.87, respectively.

With GCTTACGGGTCAAAGGTTATATCATGAATAGAAT, the PBM binding z-score in assay [1] is 7.77; in assay [2], 6.12; in assay [3] it was 1.25; in assay [4], 5.78; in [5] it was 1.03; in assay [6], 6.94. Besides, the PBM binding z-score in assay [7] is 11.4; in assay [8] it was 9.51; in assay [9], 10.9; in [10], 11.1; in assay [11], 4.73; in assay [12], 5.93. In addition, the PBM binding z-score in [13] was found to be 2.65; in [14], 2.07; in assay [15], 4.59; in assay [16] it was 6.41; in assay [17] it was 0.529; in assay [18] it was 8.44. In addition, the PBM binding z-score in [19] worked out at 1.02; in assay [20] it was 4.55.

In the case of CCGACTGGGGCATAAGGTTACGATAAGCCAGCCC, the PBM binding z-score in assay [1] is 0.452; in assay [2], 0.99; in assay [3], -0.328; in assay [4] it was 0.815; in assay [5], -1.42; in [6], 2.41. Besides, the PBM binding z-score worked out at 2.58 in assay [7]; 3.55 in assay [8]; 1.47 in assay [9]; 3.22 in assay [10]; 2.87 in [11]; 3.37 in [12]. In addition, the PBM binding z-score in assay [13] was -0.323; in assay [14] it was -1.04; in [15] it was 1.02; in assay [16], 0.614; in assay [17], -0.423; in assay [18] it was 1.66. The PBM binding z-score was -0.594 in assay [19] and 1.77 in assay [20].

Take AGAACGAGGGCAATGAGTTGATACCACGGGTGGC: the PBM binding z-score in assay [1] was 0.296; in [2], 0.211; in assay [3] it was -0.493; in [4], -0.174; in assay [5], -0.279; in assay [6] it was 1.36. Moreover, the PBM binding z-score in [7] was 1.5; in [8] it was 0.94; in [9], -0.0193; in assay [10], 0.369; in assay [11], 3.03; in [12], 2.47. The PBM binding z-score stood at 0.451 in assay [13]; 0.33 in [14]; 0.443 in assay [15]; 1.66 in [16]; 5.24 in assay [17]; 0.38 in assay [18]. The PBM binding z-score in assay [19] was -0.193; in assay [20], 2.19.

Values taken from the supplement of paper PMC6555819.
